# Measured values published in PubChem BioAssay AID1851 (National Center for Advancing Translational Sciences (NCATS), 2009).
# Where “and” joins values, the source holds several entries; their conditions need not be identical. Identical values can stand only once. The campaign covered roughly 16,000 compounds. About 5,700 (36%) were called active. Roughly 24% stayed inconclusive and do not appear here. Calls follow the shape of the dose curve; as a rule, active = well fitted curve in the direction sought with a large enough effect; inconclusive = small, poorly fitted or top-dose-only effect, or effect the other way; inactive = no such curve, though single readings can be large or run the other way. This is one part of the list.
# Biological target: Cytochrome P450 1A2 (Homo sapiens) (UniProt P05177)
# Assay: Cytochrome panel assay with activity outcomes
# Settings: recombinant CYP, pro-luciferin dealkylation, luminescence, p450-cyp1a2; series mostly up to 57.1 µM; activity, negative = inhibition: at the top concentration
# % is scaled to controls: 0 for no effect and ±100 for the full control effect.
# Sequence of Cytochrome P450 1A2 (Homo sapiens) (P05177 whole entry, looked up): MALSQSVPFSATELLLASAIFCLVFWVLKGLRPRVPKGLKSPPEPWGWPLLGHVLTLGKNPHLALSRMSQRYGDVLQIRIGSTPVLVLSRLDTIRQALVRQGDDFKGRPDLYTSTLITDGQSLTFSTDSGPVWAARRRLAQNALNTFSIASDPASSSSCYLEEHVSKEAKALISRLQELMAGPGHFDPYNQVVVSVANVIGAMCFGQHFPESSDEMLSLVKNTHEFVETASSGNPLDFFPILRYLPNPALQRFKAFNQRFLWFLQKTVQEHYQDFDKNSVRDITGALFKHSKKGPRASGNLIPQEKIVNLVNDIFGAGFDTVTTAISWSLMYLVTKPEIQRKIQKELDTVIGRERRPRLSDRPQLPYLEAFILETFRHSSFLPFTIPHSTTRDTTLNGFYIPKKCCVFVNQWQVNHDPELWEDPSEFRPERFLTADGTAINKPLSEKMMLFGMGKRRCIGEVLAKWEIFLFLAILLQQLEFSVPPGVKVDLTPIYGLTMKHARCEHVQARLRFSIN
Structure (SMILES),AC50,"activity, negative = inhibition"
CCOC(=O)c1sc(NC(=O)CCCCCN2C(=O)c3cccc4cccc(c34)C2=O)nc1C,25.1 µM (active),
CCCCCOc1ccc(OC(=O)c2ccncc2)cc1,12.6 µM (active),
c1csc(CNc2nc(-c3ccc4c(c3)OCO4)nc3ccccc23)c1,0.794 µM (active),
CC(C(=O)Nc1ccccc1Sc1ccccc1)N(c1ccccc1)S(C)(=O)=O (centres undefined),,-5.72% (inactive)
Cn1c(=O)c2[nH]c(CCC(=O)O)nc2n(C)c1=O,,-3.23% [at 11.4 µM] (inactive)
C=C(CC1([C@@H](NP(=O)(c2ccccc2)c2ccccc2)[C@H]2C[C@@H]2CCN(C(=O)OCC)S(=O)(=O)c2ccc(C)cc2)CC1)c1ccccc1,,-5.84% (inactive)
CCNc1ncc2nc(-c3cn(C)c4ccccc34)c(=O)n(CCC#N)c2n1,5.01 µM (active),
CCCn1cnc2c(SCC(=O)O)nc(N)nc21,,1.5% [at 11.4 µM] (inactive)
O=C(CN1CCc2ccccc21)NC(=O)NCc1ccco1,6.31 µM (active),
CCOc1ncccc1C(=O)OCC(=O)Nc1cc(C)ccc1C,10 µM (active),
CO/N=C(\C)CCN1CCCc2nc(C)c(C)cc21,,2.07% [at 11.4 µM] (inactive)
COc1c2occc2c(OC)c2c(=O)cc(C)oc12,0.02 µM (active),
Clc1ccc2c(c1)N(CCCN1CCCC13CCCCC3)c1ccccc1S2,,-6.18% [at 2.29 µM] (inactive)
C[C@@]1(C(NC(=O)c2ccc(-c3ccccc3)cc2)c2ccc(Cl)cc2)C[C@H]1C1CCCCC1 (some centres undefined),,-17.1% (inactive)
O=C(CCN1C(=O)C2C3C=CC(C3)C2C1=O)Nc1ccc2ncccc2c1 (centres undefined),,-7.75% (inactive)
O=C(O)C1C2C=CC(C2)C1C(=O)N1CCN(C/C=C/c2ccccc2)CC1 (centres undefined),,-25.9% (inactive)
Cc1cc(C(C#N)c2cccc(Cl)c2)n2ncnc2n1 (centres undefined),5.01 µM (active),
O=S(=O)(c1ccc(F)cc1)n1ccc(-c2cnc(-c3ccccc3)s2)n1,2.24 µM (active),
O=S(Cc1ccccc1)CC(O)(c1ccccc1)c1ccccc1 (centres undefined),,-15.5% (inactive)
Cc1ccc(NC(=O)CCC(=O)NNC(=O)c2cccs2)c(C)c1,,-14.3% (inactive)
O=C(Oc1cccc(Br)c1)c1cccnc1,12.6 µM (active),
c1ccc2nc(C3=NCCN3)ccc2c1,5.01 µM (active) and 794 nM (active),

Structure (SMILES),AC50,"activity, negative = inhibition"
CCCCC1(C)Nc2ccccc2-c2nc3ccccc3n21 (centres undefined),14.1 µM (active),
CC(=O)OC[C@@H]1O[C@@H](O/N=C2/C[C@@H](O)[C@@H](O)[C@@H]3[C@@H]4C(=O)N(C5CCCCC5)C(=O)[C@H]4CC[C@@H]23)[C@H](OC(C)=O)[C@H](OC(C)=O)[C@@H]1OC(C)=O,,0.189% [at 11.4 µM] (inactive)
COC(=O)C/C=C\[C@@H](C)[C@@H](/C=N\O[C@@H](C)c1cc(-c2c(C)cc(C)cc2C)no1)OC,,-3.54% [at 11.4 µM] (inactive)
Cc1nn(-c2ccccc2)c(N2CCCCC2)c1/C=N/O,1.58 µM (active),
Oc1ccc2ccccc2c1/C=C\c1ccc2c(Br)cc(Br)c(O)c2n1,3.98 µM (active),
CCNC(=O)CSc1nnc(C2CC2)n1-c1ccccc1,,1% (inactive)
COc1ccc(NC(=O)CSc2nnc(Cc3cccn3C)n2CCc2ccccc2)c(OC)c1,,-35.8% (inactive)
Clc1cc2c(c(CSC3=NCN(CC4CC4)CN3)c1)OCOC2,3.16 µM (active),
CCCS(=O)(=O)N1CCCC(C(=O)NCCCN2CCN(c3ccc(F)cc3)CC2)C1 (centres undefined),,-21.1% (inactive)
CN1CCN(CCCN)CC1,,-19.9% [at 11.4 µM] (inactive)
CCNc1ccc(Br)cc(C(=O)/C=C/c2ccc3c(c2)OCO3)c1=O,22.4 µM (active),
O=C(CSc1nnc2sc3ccccc3n12)NCc1ccco1,10 µM (active),
Clc1ccccc1-c1nccc(-n2ccnc2)n1,0.158 µM (active),
O=C(CSc1nnc2c3ccccc3c3ccccc3c2n1)Nc1ccccc1,1.12 µM (active),
CCOC(=O)Nc1nc(-c2ccccc2)c(C)s1,0.2 µM (active),
Clc1ccc(-c2ccnc(Oc3cc(Cl)ccc3Cl)n2)cc1,0.447 µM (active),
CCCC[C@@H]1C[C@H]1C(NC(=O)c1ccc(-c2ccccc2)cc1)c1ccc(-c2ccccc2)cc1 (some centres undefined),,0.142% (inactive)
CN(C)CC/C=C1\c2ccccc2Sc2ccc(Cl)cc21,1.58 µM (active),
COc1ccc(NC(=O)c2cc(-c3cccnc3)nc3ccc(C)cc23)cc1OC,,-24.8% (inactive)
CC(CCc1ccccc1)NC(=O)/C=C/c1ccccc1 (centres undefined),12.6 µM (active),
O=[N+]([O-])c1cccc(-c2nc(-c3ccccc3)c(-c3cccs3)[nH]2)c1,2.51 µM (active),
COc1ccccc1NS(=O)(=O)c1cccc(C(=O)OCC(=O)Nc2cc(C)on2)c1,14.1 µM (active),
